These results are taken from PubChem BioAssay (EPA / NIEHS).

The structures appear in SMILES notation. Inconclusive results are not listed. The source made the active and inactive calls. How the source made its calls, unless noted: active means hit-call score of the fitted dose curve at least 0.9, where 1 is the maximum; inactive means score below 0.9.

human Thyroid Receptor alpha (THRa1), THRA (gene 7067), sequence (P10827 whole entry, looked up): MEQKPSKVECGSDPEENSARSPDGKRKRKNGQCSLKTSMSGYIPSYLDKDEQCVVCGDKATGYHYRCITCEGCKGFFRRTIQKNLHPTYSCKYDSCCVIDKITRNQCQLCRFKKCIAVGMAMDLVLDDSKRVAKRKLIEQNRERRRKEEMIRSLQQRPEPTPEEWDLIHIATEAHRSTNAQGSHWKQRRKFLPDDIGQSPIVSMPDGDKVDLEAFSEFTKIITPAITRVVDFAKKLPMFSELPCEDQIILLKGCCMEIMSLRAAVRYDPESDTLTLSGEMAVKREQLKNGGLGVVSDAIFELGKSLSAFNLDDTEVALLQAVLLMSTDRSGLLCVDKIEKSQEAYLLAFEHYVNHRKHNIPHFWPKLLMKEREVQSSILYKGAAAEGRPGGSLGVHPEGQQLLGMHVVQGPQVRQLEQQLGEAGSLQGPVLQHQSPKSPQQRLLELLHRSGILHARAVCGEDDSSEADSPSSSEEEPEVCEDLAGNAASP
E-selectin (Homo sapiens), sequence (P16581 whole entry, looked up): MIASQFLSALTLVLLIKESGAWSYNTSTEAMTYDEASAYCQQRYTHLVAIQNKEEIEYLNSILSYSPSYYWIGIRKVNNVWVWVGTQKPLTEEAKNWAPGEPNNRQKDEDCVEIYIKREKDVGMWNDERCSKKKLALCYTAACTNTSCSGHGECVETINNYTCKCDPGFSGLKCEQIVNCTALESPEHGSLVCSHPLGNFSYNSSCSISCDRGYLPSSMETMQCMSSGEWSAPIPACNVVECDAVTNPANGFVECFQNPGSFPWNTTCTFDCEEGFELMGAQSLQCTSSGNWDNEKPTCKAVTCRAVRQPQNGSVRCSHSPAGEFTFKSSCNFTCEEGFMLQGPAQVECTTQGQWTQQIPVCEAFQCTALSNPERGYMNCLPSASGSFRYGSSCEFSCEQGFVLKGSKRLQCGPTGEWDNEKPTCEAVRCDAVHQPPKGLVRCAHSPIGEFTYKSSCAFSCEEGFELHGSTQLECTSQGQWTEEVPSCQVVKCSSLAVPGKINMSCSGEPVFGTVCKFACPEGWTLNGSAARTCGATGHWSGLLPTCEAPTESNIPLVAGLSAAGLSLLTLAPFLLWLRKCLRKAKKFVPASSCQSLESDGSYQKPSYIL

For one experiment, the target named is human Retinoid X Receptor beta (RXRb), RXRB (gene 6257) (UniProt P28702). Put plainly: ATG_RXRb_TRANS: Attagene TRANS-FACTORIAL HepG2 Assay for human Retinoid X Receptor beta (RXRb) (AID 2283013; active means hit-call score of the fitted dose curve at least 0.9, where 1 is the maximum).
human Retinoid X Receptor beta (RXRb), RXRB (gene 6257), sequence (P28702 whole entry, looked up): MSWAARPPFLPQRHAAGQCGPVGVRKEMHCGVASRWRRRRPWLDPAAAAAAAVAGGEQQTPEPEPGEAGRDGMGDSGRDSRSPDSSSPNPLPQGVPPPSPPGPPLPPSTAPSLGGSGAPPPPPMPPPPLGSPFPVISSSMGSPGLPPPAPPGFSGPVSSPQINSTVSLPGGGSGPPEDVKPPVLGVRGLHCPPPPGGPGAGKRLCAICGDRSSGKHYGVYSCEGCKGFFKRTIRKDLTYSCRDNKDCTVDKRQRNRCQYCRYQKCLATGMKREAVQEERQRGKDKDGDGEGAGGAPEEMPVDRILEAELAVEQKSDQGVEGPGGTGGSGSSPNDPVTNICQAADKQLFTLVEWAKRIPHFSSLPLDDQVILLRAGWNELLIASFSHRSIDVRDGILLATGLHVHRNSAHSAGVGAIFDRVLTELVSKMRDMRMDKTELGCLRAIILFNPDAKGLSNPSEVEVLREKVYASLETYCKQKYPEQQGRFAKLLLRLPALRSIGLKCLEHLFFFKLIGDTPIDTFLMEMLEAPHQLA
Conditions: not given
An outline of the steps:
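HepG2 cells were transiently transfected with multiplexed GAL4-UAS reporters and a chimeric RXRb-Gal4 construct, then exposed for 24 h. Reporter mRNA was quantified by RT-PCR, FAM labeling, HpaI digestion and capillary electrophoresis; gain of signal was scored against DMSO.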
With `C=C(C)C(=O)OCCOC(=O)CC(C)=O`, the call was inactive.
Regarding `CC(C#N)(CCC(=O)O)N=NC(C)(C#N)CCC(=O)O` (stereo not given), the compound was called inactive.
Consider `CCCCCCCCCCCCCOS(=O)(=O)O`, for which the AC50 was 12900 nM (active).
Turning to `C=CC(C)(O)CCC=C(C)CCC=C(C)C` (stereo not given), the AC50 is 27300 nM (active).
With `CC1CCC(C(C)(C)O)CC1` (stereo not given), the compound was called inactive.
Turning to `CCCCC[Si](OCC)(OCC)OCC`, the compound was classed as inactive.
As for `NNc1nc(-c2ccc(N)cc2)cs1`, the compound was classed as inactive.
As for `CC1CCC2CC1C2(C)C` (stereo not given), the compound was called inactive.
Take `Cc1ccc(C(C)C)cc1O`: the AC50 is 100000 nM (active).
For the compound `CCCCCCCCCCCCN`, the outcome was inactive.
Take `Clc1sc(Cl)c(Cl)c1Cl`: the outcome was inactive.

A further experiment has as its target human Thyroid Receptor alpha (THRa1), THRA (gene 7067) (UniProt P10827). Put plainly: ATG_THRa1_TRANS: Attagene TRANS-FACTORIAL HepG2 Assay for human Thyroid Receptor alpha (THRa1) (AID 2283014; active means hit-call score of the fitted dose curve at least 0.9, where 1 is the maximum).
Conditions: not given
An outline of the steps:
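Transient HepG2 transfection, NR-Gal4 chimera driving GAL4-UAS reporters; 24 h compound exposure; total RNA, oligo(dT) RT, PCR, fluorescent primer extension, capillary electrophoresis. Upward direction vs DMSO control.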
For the compound `Cc1ccc(C(=O)O)o1`, the outcome was inactive.
`CC(=O)[O][Al][O]C(C)=O`: the outcome was inactive.
Same read-out and setting: to `CCCCCCCCCCCCSC` belongs “inactive”; to `CNC[C@H](O)c1cccc(O)c1`, “inactive”.
On the same count and under the same terms, to `Clc1cccc(Cl)n1` belongs “inactive”.
As for `O=C(O)C[C@H](O)C[C@H](O)/C=C/c1c(C2CC2)nc2ccccc2c1-c1ccc(F)cc1`, the result was inactive.
In the case of `CSc1nc(NC2CC2)nc(NC(C)(C)C)n1`, the outcome was inactive.
Still for that read-out and setting: to `O=C(O)c1ccc([N+](=O)[O-])cc1` belongs “inactive”; to `CCCc1ccccc1O`, “inactive”.
In the case of `CC[C@]12CCCN3CCc4c(n(c5ccccc45)[C@@](O)(C(=O)OC)C1)[C@@H]32`, the AC50 was 28500 nM (active).
For the compound `Cc1ccc2n[nH]nc2c1`, the call was inactive.
Consider `CCCCCCCCCCCCN(CCCCCCCCCCCC)CCCCCCCCCCCC`, for which the compound was called inactive.
For the compound `CCCCCC(=O)OCCc1ccccc1`, the result was inactive.
On the same count and under the same terms, the entry for `CC(C#N)(CCC(=O)O)N=NC(C)(C#N)CCC(=O)O` (stereo not given) is “inactive”.
Take `CC1CCC(C(C)(C)O)CC1` (stereo not given): the result was inactive.
Turning to `Cc1ccc(C(C)C)cc1O`, the compound was classed as inactive.

Read-out in the next experiment: E-selectin (Homo sapiens) (UniProt P16581)
Put plainly: BSK_3C_Eselectin: BioMAP Diversity Plus: 3C Assay for Eselectin Biomarker Activity (AID 2283015). The conditions noted are these: primary human endothelial cells (HUVEC); actives raise or lower the signal. An outline of the steps: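 HUVEC, 3C stimulation; compound exposure 24 h; E-selectin by ELISA; gain- or loss-of-signal fitted bidirectionally vs DMSO baseline.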
As for `CNC[C@H](O)c1cccc(O)c1`, the result was inactive.
Turning to `O=C(O)C[C@H](O)C[C@H](O)/C=C/c1c(C2CC2)nc2ccccc2c1-c1ccc(F)cc1`, the result was inactive.
For `O=C(O)c1ccc([N+](=O)[O-])cc1`, the result was inactive.
On to `Cc1ccc2n[nH]nc2c1`, for which the outcome was inactive.

Read-out in a further experiment: Interleukin-1 alpha (IL1a), IL1A (gene 3552)
Put plainly: BSK_BE3C_IL1a: BioMAP Diversity Plus: BE3C Assay for Interleukin-1 alpha (IL1a) Biomarker Activity (AID 2283016). The conditions noted are these: primary human bronchial epithelial cells; actives raise or lower the signal. The method in brief:
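Human primary bronchial epithelial cells, 24 h chemical exposure; IL-1a quantified by ELISA, fitted bidirectionally against DMSO. Cytotoxicity assessed in parallel by SRB total-protein staining at the time of measurement.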
As for `CNC[C@H](O)c1cccc(O)c1`, the outcome was inactive.
For the compound `O=C(O)C[C@H](O)C[C@H](O)/C=C/c1c(C2CC2)nc2ccccc2c1-c1ccc(F)cc1`, the AC50 was 1430 nM (active).
For the compound `O=C(O)c1ccc([N+](=O)[O-])cc1`, the outcome was inactive.
Turning to `Cc1ccc2n[nH]nc2c1`, the result was inactive.

Read-out in a further experiment: Monocyte Chemoattractant Protein-1 (MCP1), CCL2 (gene 6347)
Put plainly: BSK_3C_MCP1: BioMAP Diversity Plus: 3C Assay for Monocyte Chemoattractant Protein-1 (MCP1) Biomarker Activity (AID 2283017). The following applies: primary human endothelial cells (HUVEC); actives raise or lower the signal. An outline of the steps:
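HUVEC, 3C system; 24 h chemical exposure; MCP-1 by ELISA; bidirectional curve fit vs DMSO baseline.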
For the compound `CNC[C@H](O)c1cccc(O)c1`, the result was inactive.
With `O=C(O)C[C@H](O)C[C@H](O)/C=C/c1c(C2CC2)nc2ccccc2c1-c1ccc(F)cc1`, the outcome was inactive.
Consider `O=C(O)c1ccc([N+](=O)[O-])cc1`, for which the result was inactive.
Same read-out and setting: the entry for `Cc1ccc2n[nH]nc2c1` is “inactive”.

Read-out in the next experiment: Monocyte Chemoattractant Protein-1 (MCP1), CCL2 (gene 6347)
Put plainly: BSK_4H_MCP1: BioMAP Diversity Plus: 4H Assay for Monocyte Chemoattractant Protein-1 (MCP1) Biomarker Activity (AID 2283018). The following applies: primary human endothelial cells (HUVEC); actives raise or lower the signal. The method in brief:
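Human umbilical vein endothelial cells (4H system) exposed to chemicals for 24 h in 96-well format. MCP-1 measured by ELISA; bidirectional fitting against DMSO, with SRB total-protein staining in parallel cultures for cytotoxicity.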
With `CNC[C@H](O)c1cccc(O)c1`, the outcome was inactive.
For `O=C(O)C[C@H](O)C[C@H](O)/C=C/c1c(C2CC2)nc2ccccc2c1-c1ccc(F)cc1`, the half-maximal activity concentration (AC50) is 551 nM (active).
Consider `O=C(O)c1ccc([N+](=O)[O-])cc1`, for which the outcome was inactive.
As to `Cc1ccc2n[nH]nc2c1`, the result was inactive.

Read-out in a further experiment: Human Leukocyte Antigen - DR isotype (HLADR), HLA-DRA (gene 3122)
Put plainly: BSK_3C_HLADR: BioMAP Diversity Plus: 3C Assay for Human Leukocyte Antigen - DR isotype (HLADR) Biomarker Activity (AID 2283019).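 Further: ELISA of cell-surface HLA-DR on HUVEC 24 h after dosing.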 The conditions noted are these: primary human endothelial cells (HUVEC); actives raise or lower the signal. The method in brief:
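HUVEC, 3C stimulation, 24 h post-dose; HLA-DR by ELISA; bidirectional curve fit vs DMSO baseline; gain or loss of signal scored.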
As for `CNC[C@H](O)c1cccc(O)c1`, the outcome was inactive.
As for `O=C(O)C[C@H](O)C[C@H](O)/C=C/c1c(C2CC2)nc2ccccc2c1-c1ccc(F)cc1`, the outcome was inactive.
For `O=C(O)c1ccc([N+](=O)[O-])cc1`, the outcome was inactive.
As for `Cc1ccc2n[nH]nc2c1`, the outcome was inactive.

Read-out in another experiment: Interleukin-8 (IL8), CXCL8 (gene 3576)
Put plainly: BSK_3C_IL8: BioMAP Diversity Plus: 3C Assay for Interleukin-8 (IL8) Biomarker Activity (AID 2283020). The conditions noted are these: primary human endothelial cells (HUVEC); actives raise or lower the signal. The method in brief: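 Primary human umbilical vein endothelial cells were dosed for 24 h. IL-8 was quantified by ELISA and fitted bidirectionally against DMSO. Cytotoxicity was assessed in parallel cultures by SRB staining at 560 nm.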
For `CNC[C@H](O)c1cccc(O)c1`, the result was inactive.
Take `O=C(O)C[C@H](O)C[C@H](O)/C=C/c1c(C2CC2)nc2ccccc2c1-c1ccc(F)cc1`: the outcome was inactive.
Same read-out and setting: to `O=C(O)c1ccc([N+](=O)[O-])cc1` belongs “inactive”.
Turning to `Cc1ccc2n[nH]nc2c1`, the outcome was inactive.

For the next experiment, the target named is human Vitamin D Receptor (VDR), VDR (gene 7421) (UniProt P11473). Put plainly: ATG_VDR_TRANS: Attagene TRANS-FACTORIAL HepG2 Assay for human Vitamin D Receptor (VDR) (AID 2283022; active means hit-call score of the fitted dose curve at least 0.9, where 1 is the maximum).
human Vitamin D Receptor (VDR), VDR (gene 7421), sequence (P11473 whole entry, looked up): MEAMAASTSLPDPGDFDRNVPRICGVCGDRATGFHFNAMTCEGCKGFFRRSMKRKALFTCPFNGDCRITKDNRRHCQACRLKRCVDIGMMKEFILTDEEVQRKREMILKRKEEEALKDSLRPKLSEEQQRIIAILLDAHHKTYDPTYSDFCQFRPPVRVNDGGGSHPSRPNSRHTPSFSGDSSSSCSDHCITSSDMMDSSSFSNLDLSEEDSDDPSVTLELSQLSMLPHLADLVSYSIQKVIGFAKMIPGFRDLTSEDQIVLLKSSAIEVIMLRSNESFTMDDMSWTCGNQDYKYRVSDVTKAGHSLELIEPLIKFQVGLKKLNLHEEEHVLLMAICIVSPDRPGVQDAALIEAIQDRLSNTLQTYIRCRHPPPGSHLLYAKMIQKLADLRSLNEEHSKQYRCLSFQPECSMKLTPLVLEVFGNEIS
Conditions: not given
An outline of the steps:
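RT-PCR/capillary electrophoresis read-out of reporter mRNA induction in transiently transfected HepG2; 24 h dosing; chimeric NR-Gal4 (TRANS format); gain-of-signal fit against DMSO baseline.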
Consider `CCCC1CCC(=O)O1` (stereo not given), for which the compound was called inactive.
For `CNC[C@H](O)c1cccc(O)c1`, the call was inactive.
On to `O=C(O)C[C@H](O)C[C@H](O)/C=C/c1c(C2CC2)nc2ccccc2c1-c1ccc(F)cc1`, for which the call was inactive.
The same measure, in the same setting: to `O=[N+]([O-])c1ccc(Nc2ccc(Nc3ccccc3)c(S(=O)(=O)O)c2)c([N+](=O)[O-])c1` belongs “inactive”.
For `O=C(O)c1ccc([N+](=O)[O-])cc1`, the result was inactive.
For `C=C(C)C(=O)O`, the call was inactive.
Consider `CCCCCCOC(=O)CCCCC`, for which the compound was called inactive.
With `CCN(CC)c1ccc2c(-c3ccccc3C(=O)O)c3ccc(=[N+](CC)CC)cc-3oc2c1`, the compound was classed as inactive.

Read-out in another experiment: not listed separately
Put plainly: BSK_3C_SRB: Viability Assessment in the BioMAP Diversity Plus: 3C Assay (AID 2283023).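 Further: cells read 24 h after compound dosing; fitted both ways against DMSO so a hit may be signal rise or drop.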 The conditions noted are these: primary human endothelial cells (HUVEC). An outline of the steps:
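HUVEC, 24 h post-dose; 10% TCA fix, 0.1% SRB stain, A560 nm. Bidirectional curve fit vs DMSO negative control.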
For the compound `CNC[C@H](O)c1cccc(O)c1`, the outcome was inactive.
As for `O=C(O)C[C@H](O)C[C@H](O)/C=C/c1c(C2CC2)nc2ccccc2c1-c1ccc(F)cc1`, the AC50 is 71.3 nM (active).
As to `O=C(O)c1ccc([N+](=O)[O-])cc1`, the result was inactive.
Regarding `Cc1ccc2n[nH]nc2c1`, the result was inactive.

Read-out in a further experiment: Matrix Metallopeptidase 1 (MMP1), MMP1 (gene 4312)
Put plainly: BSK_BE3C_MMP1: BioMAP Diversity Plus: BE3C Assay for Matrix Metallopeptidase 1 (MMP1) Biomarker Activity (AID 2283024). The conditions noted are these: primary human bronchial epithelial cells; actives raise or lower the signal. The method in brief: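 Human primary bronchial epithelial cells (BE3C system) dosed for 24 h; MMP-1 quantified by ELISA. Bidirectional fit against DMSO; cytotoxicity tracked in parallel cultures by SRB total-protein staining.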
For the compound `CNC[C@H](O)c1cccc(O)c1`, the outcome was inactive.
Still for that read-out and setting: to `O=C(O)C[C@H](O)C[C@H](O)/C=C/c1c(C2CC2)nc2ccccc2c1-c1ccc(F)cc1` belongs “inactive”; to `O=C(O)c1ccc([N+](=O)[O-])cc1`, “inactive”.
On the same count and under the same terms, the entry for `Cc1ccc2n[nH]nc2c1` is “inactive”.

Read-out in the next experiment: Pselectin, SELP (gene 6403)
Put plainly: BSK_4H_Pselectin: BioMAP Diversity Plus: 4H Assay for Pselectin Biomarker Activity (AID 2283026). The following applies: primary human endothelial cells (HUVEC); actives raise or lower the signal. The method in brief: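 Primary human umbilical vein endothelial cells were treated 24 h, and cell-surface P-selectin was then quantified by ELISA. Bidirectional fit versus DMSO; cytotoxicity checked in parallel cultures by SRB total-protein staining.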
With `CNC[C@H](O)c1cccc(O)c1`, the outcome was inactive.
`O=C(O)C[C@H](O)C[C@H](O)/C=C/c1c(C2CC2)nc2ccccc2c1-c1ccc(F)cc1`: the AC50 is 152 nM (active).
Take `O=C(O)c1ccc([N+](=O)[O-])cc1`: the result was inactive.
Consider `Cc1ccc2n[nH]nc2c1`, for which the result was inactive.

Read-out in another experiment: not listed separately
Put plainly: BSK_4H_SRB: Viability Assessment in the BioMAP Diversity Plus: 4H Assay (AID 2283027).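 Further: cells exposed to compound for 24 h before staining.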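 On AC50: curves fitted both ways versus DMSO so AC50 may be loss or gain.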 The following applies: primary human endothelial cells (HUVEC). The method in brief:
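Absorbance at 560 nm of SRB-stained total protein served as the viability read-out in confluent primary human umbilical vein endothelium 24 h after chemical treatment. Curves were fitted bidirectionally against DMSO as negative control.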
On to `CNC[C@H](O)c1cccc(O)c1`, for which the outcome was inactive.
As to `O=C(O)C[C@H](O)C[C@H](O)/C=C/c1c(C2CC2)nc2ccccc2c1-c1ccc(F)cc1`, the AC50 was 847 nM (active).
Consider `O=C(O)c1ccc([N+](=O)[O-])cc1`, for which the result was inactive.
Still for that read-out and setting: to `Cc1ccc2n[nH]nc2c1` belongs “inactive”.

A word on the AC50: it is the concentration at which the activity in the assay is half-maximal.
